Assay outcomes from PubChem BioAssay.
Mdm2-MdmX inh – inhibitors of human Mdm2-MdmX association, primary screen, cell-based, luminescence, split luciferase, SaOS-2, uHTS; hit rate 3% among 330,000; AID 485346, 2010; inhibition, % at 8 µM; SaOS-2 split-luciferase Mdm2/MdmX complementation;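 active = inhibition of at least 50% at 8 µM in the primary screen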
Gli-Sufu block – Gli-Sufu pathway antagonists, primary screen, luciferase luminescence, Sufu-KO-LIGHT cells, uHTS | Sufu-KO-LIGHT fibroblasts, Gli luciferase reporter luminescence | inhibition, % at 5 µM | hit rate 0.74% among 340,000 | AID 588413, 2011;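 active = inhibition above about 55%, limit read from the data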;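 note: 0% = DMSO-treated cells and 100% = wells with medium but no cells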
Jurkat NFkB inh – inhibitors of induced NF-kB luciferase reporter, primary screen, TCR NF-kB activation inhibitor project, cell-based, luminescence, uHTS | hit rate 0.53% among 330,000 | inhibition, % at 4 µM | Jurkat, PMA/ionomycin-induced NF-kB luciferase reporter; in the data active = inhibition above about 50%
697 NFkB inh – inhibitors of PMA/ionomycin-induced NF-kB reporter, 697 cells, primary screen, B-cell NF-kB inhibitor project, cell-based, luminescence, uHTS. AID 435022, 2010. hit rate 0.33% among 330,000. 697 B-cell NF-kB luciferase reporter, 16 h. inhibition, % at 4 µM; in the data active = inhibition above about 35%
aSyn UTR inh – MLPCN primary screen, SNCA 5' untranslated region | inhibition, % (tested at 7.5 µM) | alpha-synuclein 5'UTR reporter, inhibitor activity | AID 1813, 2009 | hit rate 0.82% among 300,000; in the data active = inhibition above about 60%;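 note: H4 neuroglioblastoma cells stably carrying SNCA 5'UTR luciferase fusion; 0% = DMSO wells and 100% = positive control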
CSC inhib – cancer stem cell viability inhibitors, primary screen, luminescence; cancer stem cell-like cells viability; inhibition, % at 7.5 µM; hit rate 1.1% among 300,000; AID 2717, 2010; in the data active = inhibition above about 75%; tested in HMLE shEcad cells
Mdm2-MdmX conf – Mdm2-MdmX complex disruptors, retested hits, confirmation, luminescence, single concentration; inhibition, % at 8 µM; hit rate 55% among 10,000; Mdm2-MdmX binding, luminescent assay; shares compounds with Mdm2-MdmX inh; in the data active = inhibition above about 40%
Full FLuc ctr – full-length luciferase signal inhibition, confirmation, counter-screen for Mdm2/MdmX interaction inhibitor project, cell-based, single concentration, SaOS-2. shares compounds with Mdm2-MdmX inh. SaOS-2 full-length luciferase counterscreen, luminescence. inhibition, % at 8 µM. hit rate 77% among 6,200;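 active = mean inhibition at 8 µM reaching about 37%, which flags the compound as non-specific, limit read from the data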;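 note: p53-null SaOS-2 cells with luciferase driven by a doxycycline-inducible promoter; compound on cells about two nights before reading with doxycycline added after day one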
Starred values were filed as active, the others as inactive. Compounds with a hit are over-represented: about 4.5% of the library has one in this group of screens.

What do the screens show for `CN(CC(=O)Nc1ccc(OC(F)(F)F)cc1)C(=O)c1ccccc1SCC(=O)N1CCCC1`?
Gli-Sufu block: 11

How did NC(=O)CSc1nnc(COc2ccccc2)n1C1CCCCC1 do in these assays?
Gli-Sufu block: 4

Results for Cc1ccc(S(=O)(=O)/N=C(/c2ccc(F)cc2)N(C)C)cc1 ?
Mdm2-MdmX inh: -29; Gli-Sufu block: -31; Jurkat NFkB inh: -10; 697 NFkB inh: -10; aSyn UTR inh: -15; CSC inhib: -5

How did COC(=O)C1=C(C)N(Cc2ccccc2)C(=NCc2cccc(Cl)c2)N[C@H]1c1cccc(F)c1 do in these assays?
Mdm2-MdmX inh: 100*; Gli-Sufu block: 22; Jurkat NFkB inh: -7; 697 NFkB inh: 2; CSC inhib: 134*; Mdm2-MdmX conf: 60*; Full FLuc ctr: 11

Results for COc1cc(-c2nc(C(=O)NC3CCCCC3)cc3c2[nH]c2ccccc23)cc(OC)c1OC ?
Mdm2-MdmX inh: 48; Gli-Sufu block: 18; Jurkat NFkB inh: -4; 697 NFkB inh: 27; aSyn UTR inh: 7; CSC inhib: -1

What do the screens show for `O=C(CNC(=O)c1ccco1)NCC(=O)OCC(=O)c1ccc(Cl)c([N+](=O)[O-])c1`?
Mdm2-MdmX inh: 0; Gli-Sufu block: -26; Jurkat NFkB inh: 15; 697 NFkB inh: 11; aSyn UTR inh: 21; CSC inhib: -4

How did C/C(=N\NC(=O)CCCNc1ccc(C)cc1)c1ccccn1 do in these assays?
Mdm2-MdmX inh: 62*; Gli-Sufu block: -3; Jurkat NFkB inh: -7; 697 NFkB inh: 12; aSyn UTR inh: 78*; CSC inhib: 34; Mdm2-MdmX conf: 55*; Full FLuc ctr: 47*

What do the screens show for `N#Cc1ccc(CSc2nnc(-c3c[nH]c4ccccc34)n2-c2ccccc2)cc1`?
Mdm2-MdmX inh: 3; Gli-Sufu block: 17; Jurkat NFkB inh: -10; 697 NFkB inh: -11; aSyn UTR inh: 24; CSC inhib: -10

What do the screens show for `CCNC(=S)N(CCc1c(C)[nH]c2ccccc12)Cc1cc(OC)c(OC)c(OC)c1`?
Mdm2-MdmX inh: 16; Gli-Sufu block: 6; Jurkat NFkB inh: 4; 697 NFkB inh: 1; aSyn UTR inh: 26; CSC inhib: -6

How did CN1C(=O)/C(=C/c2cn(CC(=O)NCc3ccco3)c3ccccc23)NC1=S do in these assays?
Mdm2-MdmX inh: -6; Jurkat NFkB inh: -14; 697 NFkB inh: -8; aSyn UTR inh: 26; CSC inhib: -6

Results for COc1cc(OC)cc(-c2nnc(SCC(=O)Nc3cccc(C(=O)O)c3)s2)c1 ?
Mdm2-MdmX inh: -20; Gli-Sufu block: -4; Jurkat NFkB inh: 8; 697 NFkB inh: -1; aSyn UTR inh: 0

Results for Cc1ccc(NC(=O)c2ccc(N/N=C/c3cccc(O)c3)c([N+](=O)[O-])c2)cc1 ?
Mdm2-MdmX inh: 77*; Gli-Sufu block: 7; Jurkat NFkB inh: 0; 697 NFkB inh: -7; aSyn UTR inh: inconclusive; CSC inhib: 48; Mdm2-MdmX conf: 48*; Full FLuc ctr: 76*

What do the screens show for `CCc1ccc(C(=O)Cn2ncc(Cl)c(Cl)c2=O)cc1`?
Mdm2-MdmX inh: 96*; Gli-Sufu block: -43; Jurkat NFkB inh: 4; 697 NFkB inh: -21; aSyn UTR inh: -64; CSC inhib: -6; Mdm2-MdmX conf: 88*; Full FLuc ctr: 51*

Results for COc1cc(Cl)ccc1NC(=O)COc1ccccc1C(=O)NN ?
Mdm2-MdmX inh: 7; Gli-Sufu block: -4; Jurkat NFkB inh: -7; 697 NFkB inh: -10; aSyn UTR inh: -36; CSC inhib: -19

What do the screens show for `C[C@@H]1[C@@H](Sc2ccccc2)CC(=O)O[C@@H]1c1ccc(-c2ccccc2)cc1`?
Mdm2-MdmX inh: 97*; Gli-Sufu block: 6; Jurkat NFkB inh: 22; 697 NFkB inh: 10; aSyn UTR inh: -182; CSC inhib: 20; Mdm2-MdmX conf: 63*; Full FLuc ctr: 51*

How did COc1ccc(-c2nnnn2C)cc1S(=O)(=O)Nc1ccc(C)cc1C do in these assays?
Mdm2-MdmX inh: -14; Gli-Sufu block: 0; Jurkat NFkB inh: 10; 697 NFkB inh: 24; aSyn UTR inh: 7; CSC inhib: -13

What do the screens show for `CCCCCCc1cc2cc(S(=O)(=O)c3ccc(F)cc3)c(=O)oc2cc1O`?
Mdm2-MdmX inh: 57*; Gli-Sufu block: 4; Jurkat NFkB inh: -6; 697 NFkB inh: 8; aSyn UTR inh: 7; CSC inhib: 30; Mdm2-MdmX conf: 51*; Full FLuc ctr: 85*

What do the screens show for `Cc1ccc(O)c(CNc2cccc3cccnc23)c1`?
Mdm2-MdmX inh: 11; Gli-Sufu block: 14; Jurkat NFkB inh: -5; 697 NFkB inh: -11; aSyn UTR inh: -12; CSC inhib: 20

What do the screens show for `Cc1ccc(NC(=O)c2cc(CC(C)C)nc3ccccc23)cc1`?
Mdm2-MdmX inh: 82*; Gli-Sufu block: -14; Jurkat NFkB inh: 5; 697 NFkB inh: -135; aSyn UTR inh: 47; CSC inhib: -5; Mdm2-MdmX conf: 84*; Full FLuc ctr: 55*

Results for CCc1ccc2[nH]c3nc(SCc4nnc(-c5ccc(C)cc5)o4)nnc3c2c1 ?
Mdm2-MdmX inh: 70*; Gli-Sufu block: -30; Jurkat NFkB inh: 11; 697 NFkB inh: -1; aSyn UTR inh: -43; CSC inhib: 8; Mdm2-MdmX conf: 27

Results for Cc1nc(C(=O)Nc2ccc(Cl)cc2)sc1C1(C)CC(c2cccc([N+](=O)[O-])c2)=NO1 (stereo not drawn) ?
Mdm2-MdmX inh: 61*; Gli-Sufu block: 6; Jurkat NFkB inh: 4; 697 NFkB inh: 5; aSyn UTR inh: 13; CSC inhib: 5; Mdm2-MdmX conf: 36; Full FLuc ctr: 47*

How did COC(=O)c1cccc(NC(=O)CCc2c(C)noc2C)c1 do in these assays?
Mdm2-MdmX inh: -12; Gli-Sufu block: 1; Jurkat NFkB inh: -7; 697 NFkB inh: 5; CSC inhib: -19
